Experimental findings from PMC7862700, “An all-to-all approach to the identification of sequence-specific readers for epigenetic DNA modifications on cytosine” are described below.

Holding throughout (experiment): DAPPL (digital affinity profiling via proximity ligation, sequencing); 10 mM Tris-HCl pH 7.5, 50 mM NaCl, 1 mM DTT, 4% glycerol, room temperature, 30 min; GST-TFs on glutathione beads, 16-mer random dsDNA library, 0.1% formaldehyde crosslink after washing; high values mean tight binding
The target in one assay is T1, FEV (Homo sapiens, UniProt Q99581 1-238).
T1 sequence: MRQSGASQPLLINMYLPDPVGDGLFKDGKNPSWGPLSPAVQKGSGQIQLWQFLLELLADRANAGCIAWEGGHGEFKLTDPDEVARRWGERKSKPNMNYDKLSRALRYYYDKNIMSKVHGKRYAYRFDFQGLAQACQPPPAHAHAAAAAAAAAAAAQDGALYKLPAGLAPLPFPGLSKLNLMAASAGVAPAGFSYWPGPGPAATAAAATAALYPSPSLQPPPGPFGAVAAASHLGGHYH
To be noted: protein: recombinant; tags: N-terminal GST; dsDNA, one strand shown. The method, boiled down: (§1)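 Human transcription factors carrying a GST fusion were produced in yeast, bound to glutathione beads, tagged with DNA barcodes and pooled together with a tag-only sample. Each pool was held with 200 nmole of a random double-stranded 16-mer DNA library in Tris/NaCl/DTT/glycerol buffer for 30 min at room temperature, then washed, crosslinked in 0.1% formaldehyde, proximity-ligated with BsaI/T4 ligase (1 h, 37 °C), PCR-amplified and sequenced on an Illumina NextSeq500. Binding signal is the read frequency of each hexamer for a given factor divided by its frequency in the tag-only sample.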

In the next assay the target is ETV5 (Homo sapiens, UniProt P41161 1-510). Particulars: protein: recombinant; tags: N-terminal GST; dsDNA, one strand shown. The essentials:
as §1

A further assay deals with HSF1 (Homo sapiens, UniProt Q00613 1-529). To be noted: protein: recombinant; tags: N-terminal GST; chain copies: 3; dsDNA, one strand shown. The method, boiled down:
as §1

Another assay has as its target T2, SPIC (Homo sapiens, UniProt Q8N5J4 1-248).
T2 sequence: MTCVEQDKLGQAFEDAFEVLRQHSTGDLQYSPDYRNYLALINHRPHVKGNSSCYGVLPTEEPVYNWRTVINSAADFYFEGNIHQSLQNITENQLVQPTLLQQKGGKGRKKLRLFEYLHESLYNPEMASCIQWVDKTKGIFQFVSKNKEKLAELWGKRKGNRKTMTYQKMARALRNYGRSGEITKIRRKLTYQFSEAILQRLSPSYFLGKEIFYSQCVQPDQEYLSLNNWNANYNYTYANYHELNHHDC
To be noted: protein: recombinant; tags: N-terminal GST; dsDNA, one strand shown. The method, boiled down: as §1

A further assay addresses ELF4 (Homo sapiens, UniProt Q99607 1-663). To be noted: protein: recombinant; tags: N-terminal GST; dsDNA, one strand shown. The essentials: as §1
The target in another assay is T3, ELK4 (Homo sapiens, UniProt P28324-2 1-405).
T3 sequence: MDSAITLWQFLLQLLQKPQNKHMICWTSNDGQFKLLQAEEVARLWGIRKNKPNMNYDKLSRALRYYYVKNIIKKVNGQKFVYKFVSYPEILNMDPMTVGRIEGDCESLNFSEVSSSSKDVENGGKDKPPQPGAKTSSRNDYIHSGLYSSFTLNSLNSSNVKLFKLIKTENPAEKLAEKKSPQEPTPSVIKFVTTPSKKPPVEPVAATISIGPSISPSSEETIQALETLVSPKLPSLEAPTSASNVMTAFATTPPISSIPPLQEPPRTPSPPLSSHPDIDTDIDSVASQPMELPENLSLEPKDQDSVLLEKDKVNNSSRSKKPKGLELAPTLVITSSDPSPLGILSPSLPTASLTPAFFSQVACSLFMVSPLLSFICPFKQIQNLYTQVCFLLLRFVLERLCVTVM
To be noted: protein: recombinant; tags: N-terminal GST; dsDNA, one strand shown. The essentials: as §1

Another assay concerns the target T4, ETV2 (Homo sapiens, UniProt O00321 1-342).
T4 sequence: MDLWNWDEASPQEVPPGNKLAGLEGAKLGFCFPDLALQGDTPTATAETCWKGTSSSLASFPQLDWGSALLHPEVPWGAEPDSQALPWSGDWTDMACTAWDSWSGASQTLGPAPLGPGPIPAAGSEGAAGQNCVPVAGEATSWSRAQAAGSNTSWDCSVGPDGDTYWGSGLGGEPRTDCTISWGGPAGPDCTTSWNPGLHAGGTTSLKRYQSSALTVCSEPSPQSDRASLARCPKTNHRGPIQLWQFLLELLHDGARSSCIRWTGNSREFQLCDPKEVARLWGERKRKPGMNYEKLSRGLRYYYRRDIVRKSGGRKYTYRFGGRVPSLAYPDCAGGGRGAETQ
Particulars: protein: recombinant; tags: N-terminal GST; dsDNA, one strand shown. The essentials:
as §1

In the next assay the target is T5, ELF3 (Homo sapiens, UniProt P78545 1-371).
T5 sequence: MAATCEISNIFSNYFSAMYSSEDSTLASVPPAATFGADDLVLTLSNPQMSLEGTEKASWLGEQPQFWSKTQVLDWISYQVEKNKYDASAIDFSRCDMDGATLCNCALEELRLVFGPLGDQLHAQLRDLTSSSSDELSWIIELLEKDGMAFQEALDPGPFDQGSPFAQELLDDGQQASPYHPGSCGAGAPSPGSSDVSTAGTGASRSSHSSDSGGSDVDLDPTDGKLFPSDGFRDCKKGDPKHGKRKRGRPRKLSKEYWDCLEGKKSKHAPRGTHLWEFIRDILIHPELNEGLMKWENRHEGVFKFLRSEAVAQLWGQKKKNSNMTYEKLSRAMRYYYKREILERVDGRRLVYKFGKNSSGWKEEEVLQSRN
Particulars: protein: recombinant; tags: N-terminal GST; dsDNA, one strand shown. The method, boiled down:
as §1

The target in the next assay is CRX (Homo sapiens, UniProt O43186 1-299). To be noted: protein: recombinant; tags: N-terminal GST; dsDNA, one strand shown. The method, boiled down: as §1
CRX, sequence (O43186 whole entry): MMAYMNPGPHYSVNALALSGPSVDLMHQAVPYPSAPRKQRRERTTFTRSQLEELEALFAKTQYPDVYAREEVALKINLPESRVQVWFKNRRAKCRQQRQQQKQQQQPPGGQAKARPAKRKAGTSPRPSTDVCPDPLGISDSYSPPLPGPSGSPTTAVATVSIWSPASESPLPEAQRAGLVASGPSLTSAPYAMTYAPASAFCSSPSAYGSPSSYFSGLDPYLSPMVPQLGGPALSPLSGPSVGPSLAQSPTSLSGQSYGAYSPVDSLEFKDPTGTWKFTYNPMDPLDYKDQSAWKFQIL
The next assay has as its target ETV1 (Homo sapiens, UniProt P50549 1-477). To be noted: protein: recombinant; tags: N-terminal GST; dsDNA, one strand shown. The essentials: as §1
In the next assay the target is T6, ERF (Homo sapiens, UniProt P50548 1-548).
T6 sequence: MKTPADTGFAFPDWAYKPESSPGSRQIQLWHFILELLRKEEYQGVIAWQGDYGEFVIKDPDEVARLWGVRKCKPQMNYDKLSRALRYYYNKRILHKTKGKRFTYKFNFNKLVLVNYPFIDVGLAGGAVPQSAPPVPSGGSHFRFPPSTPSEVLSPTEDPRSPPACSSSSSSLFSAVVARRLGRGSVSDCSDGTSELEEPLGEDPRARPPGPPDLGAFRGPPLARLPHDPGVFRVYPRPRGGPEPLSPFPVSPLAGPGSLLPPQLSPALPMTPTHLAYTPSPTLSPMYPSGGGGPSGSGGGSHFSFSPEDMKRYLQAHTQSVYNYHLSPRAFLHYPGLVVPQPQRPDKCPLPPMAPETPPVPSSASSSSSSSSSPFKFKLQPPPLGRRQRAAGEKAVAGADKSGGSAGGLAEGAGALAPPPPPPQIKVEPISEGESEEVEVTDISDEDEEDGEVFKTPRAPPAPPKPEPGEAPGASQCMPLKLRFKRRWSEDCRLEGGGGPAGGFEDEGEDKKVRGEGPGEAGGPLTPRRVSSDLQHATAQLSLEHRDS
To be noted: protein: recombinant; tags: N-terminal GST; dsDNA, one strand shown. The essentials:
as §1

The next assay deals with T7, ETV3L (Homo sapiens, UniProt Q6ZN32 1-361).
T7 sequence: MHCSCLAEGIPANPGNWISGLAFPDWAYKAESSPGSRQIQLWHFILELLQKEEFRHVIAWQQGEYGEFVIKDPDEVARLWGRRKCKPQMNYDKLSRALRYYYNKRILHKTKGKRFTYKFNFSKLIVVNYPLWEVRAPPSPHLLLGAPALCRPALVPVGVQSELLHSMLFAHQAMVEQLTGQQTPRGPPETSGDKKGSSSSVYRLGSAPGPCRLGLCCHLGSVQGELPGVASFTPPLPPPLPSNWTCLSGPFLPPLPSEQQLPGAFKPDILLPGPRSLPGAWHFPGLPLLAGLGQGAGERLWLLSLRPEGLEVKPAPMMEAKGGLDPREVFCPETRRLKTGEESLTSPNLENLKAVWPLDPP
Particulars: protein: recombinant; tags: N-terminal GST; dsDNA, one strand shown. The method, boiled down: as §1

The next assay concerns the target T8, ETS2 (Homo sapiens, UniProt P15036 1-469).
T8 sequence: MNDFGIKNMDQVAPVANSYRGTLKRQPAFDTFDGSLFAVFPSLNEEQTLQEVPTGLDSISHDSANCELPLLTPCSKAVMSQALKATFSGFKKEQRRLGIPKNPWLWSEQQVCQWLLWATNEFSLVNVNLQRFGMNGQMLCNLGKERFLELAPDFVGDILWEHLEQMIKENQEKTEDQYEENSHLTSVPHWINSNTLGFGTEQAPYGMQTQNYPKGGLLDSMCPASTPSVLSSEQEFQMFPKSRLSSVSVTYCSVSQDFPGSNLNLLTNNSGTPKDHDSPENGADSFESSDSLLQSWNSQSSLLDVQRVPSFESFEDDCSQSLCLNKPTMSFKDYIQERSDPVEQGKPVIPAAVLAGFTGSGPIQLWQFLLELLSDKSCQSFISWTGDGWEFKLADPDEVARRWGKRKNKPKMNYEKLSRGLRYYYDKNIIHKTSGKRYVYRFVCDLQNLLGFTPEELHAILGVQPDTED
To be noted: protein: recombinant; tags: N-terminal GST; dsDNA, one strand shown. The essentials:
as §1

A further assay addresses T9, SPDEF (Homo sapiens, UniProt O95238 1-335).
T9 sequence: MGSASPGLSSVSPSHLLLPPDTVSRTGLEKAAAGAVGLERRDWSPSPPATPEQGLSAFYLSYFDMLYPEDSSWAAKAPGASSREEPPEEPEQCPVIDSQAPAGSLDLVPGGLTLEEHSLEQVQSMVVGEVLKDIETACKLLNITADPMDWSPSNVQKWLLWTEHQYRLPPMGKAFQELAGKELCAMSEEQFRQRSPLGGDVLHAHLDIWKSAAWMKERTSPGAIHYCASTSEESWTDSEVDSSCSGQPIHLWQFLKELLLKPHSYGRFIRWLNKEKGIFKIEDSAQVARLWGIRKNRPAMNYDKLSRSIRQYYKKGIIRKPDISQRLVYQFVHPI
Particulars: protein: recombinant; tags: N-terminal GST; dsDNA, one strand shown. The method, boiled down:
as §1

A further assay has as its target T10, ETV7 (Homo sapiens, UniProt Q9Y603 1-341).
T10 sequence: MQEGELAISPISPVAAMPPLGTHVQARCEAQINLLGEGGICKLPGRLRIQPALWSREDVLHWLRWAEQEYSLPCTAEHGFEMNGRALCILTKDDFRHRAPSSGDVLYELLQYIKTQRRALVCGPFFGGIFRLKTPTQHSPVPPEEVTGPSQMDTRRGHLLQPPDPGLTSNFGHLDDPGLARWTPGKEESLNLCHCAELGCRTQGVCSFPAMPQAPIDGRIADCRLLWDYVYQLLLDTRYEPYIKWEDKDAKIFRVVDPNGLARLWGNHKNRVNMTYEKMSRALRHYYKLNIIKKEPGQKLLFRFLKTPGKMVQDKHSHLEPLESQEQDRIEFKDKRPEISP
To be noted: protein: recombinant; tags: N-terminal GST; dsDNA, one strand shown. The method, boiled down: as §1

In another assay the target is T11, ELF5 (Homo sapiens, UniProt Q9UKW6-2 1-255).
T11 sequence: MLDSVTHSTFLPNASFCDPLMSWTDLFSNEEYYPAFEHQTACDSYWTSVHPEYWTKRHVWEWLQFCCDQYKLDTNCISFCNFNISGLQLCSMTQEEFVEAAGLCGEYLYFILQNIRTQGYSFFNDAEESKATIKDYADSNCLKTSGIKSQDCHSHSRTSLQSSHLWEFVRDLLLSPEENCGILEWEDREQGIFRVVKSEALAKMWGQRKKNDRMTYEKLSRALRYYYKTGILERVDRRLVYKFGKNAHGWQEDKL
Particulars: protein: recombinant; tags: N-terminal GST; dsDNA, one strand shown. The essentials:
as §1

Another assay addresses T12, ETV3 (Homo sapiens, UniProt P41162-2 1-143).
T12 sequence: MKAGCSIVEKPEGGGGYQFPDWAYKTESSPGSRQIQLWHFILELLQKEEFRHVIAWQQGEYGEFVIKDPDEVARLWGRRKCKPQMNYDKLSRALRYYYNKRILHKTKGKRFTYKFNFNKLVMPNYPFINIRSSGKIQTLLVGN
Particulars: protein: recombinant; tags: N-terminal GST; dsDNA, one strand shown. The method, boiled down: as §1

The target in a further assay is ETV6 (Homo sapiens, UniProt P41212 1-452). Particulars: protein: recombinant; tags: N-terminal GST; dsDNA, one strand shown. The method, boiled down: as §1
ETV6, sequence (P41212 whole entry): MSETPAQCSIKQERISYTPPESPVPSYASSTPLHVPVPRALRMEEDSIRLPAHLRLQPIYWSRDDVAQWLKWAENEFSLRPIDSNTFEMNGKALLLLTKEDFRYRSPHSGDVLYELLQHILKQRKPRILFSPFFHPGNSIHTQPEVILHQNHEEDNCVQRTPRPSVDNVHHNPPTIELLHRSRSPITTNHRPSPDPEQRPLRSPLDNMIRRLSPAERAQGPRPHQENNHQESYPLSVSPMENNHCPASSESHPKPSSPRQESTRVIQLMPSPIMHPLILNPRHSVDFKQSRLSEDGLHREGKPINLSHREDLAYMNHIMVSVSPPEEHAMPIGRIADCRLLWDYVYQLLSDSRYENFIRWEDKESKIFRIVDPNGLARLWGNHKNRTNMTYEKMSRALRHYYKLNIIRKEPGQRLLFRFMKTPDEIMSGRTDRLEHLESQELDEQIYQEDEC

ETV5, sequence (P41161 whole entry): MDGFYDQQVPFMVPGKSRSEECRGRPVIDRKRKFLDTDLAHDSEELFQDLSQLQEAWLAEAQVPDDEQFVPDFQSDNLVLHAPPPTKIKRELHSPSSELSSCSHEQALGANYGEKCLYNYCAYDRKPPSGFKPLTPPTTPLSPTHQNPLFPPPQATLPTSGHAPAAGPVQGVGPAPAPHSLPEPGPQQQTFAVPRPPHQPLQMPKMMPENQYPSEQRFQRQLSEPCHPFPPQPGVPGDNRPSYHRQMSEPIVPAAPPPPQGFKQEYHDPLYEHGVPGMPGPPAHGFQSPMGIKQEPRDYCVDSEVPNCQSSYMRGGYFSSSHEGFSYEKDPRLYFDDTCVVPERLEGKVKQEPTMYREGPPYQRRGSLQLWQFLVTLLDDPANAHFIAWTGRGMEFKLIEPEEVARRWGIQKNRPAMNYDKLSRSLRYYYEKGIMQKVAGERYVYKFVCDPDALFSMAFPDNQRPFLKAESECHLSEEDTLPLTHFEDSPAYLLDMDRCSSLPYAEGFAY
HSF1, sequence (Q00613 whole entry): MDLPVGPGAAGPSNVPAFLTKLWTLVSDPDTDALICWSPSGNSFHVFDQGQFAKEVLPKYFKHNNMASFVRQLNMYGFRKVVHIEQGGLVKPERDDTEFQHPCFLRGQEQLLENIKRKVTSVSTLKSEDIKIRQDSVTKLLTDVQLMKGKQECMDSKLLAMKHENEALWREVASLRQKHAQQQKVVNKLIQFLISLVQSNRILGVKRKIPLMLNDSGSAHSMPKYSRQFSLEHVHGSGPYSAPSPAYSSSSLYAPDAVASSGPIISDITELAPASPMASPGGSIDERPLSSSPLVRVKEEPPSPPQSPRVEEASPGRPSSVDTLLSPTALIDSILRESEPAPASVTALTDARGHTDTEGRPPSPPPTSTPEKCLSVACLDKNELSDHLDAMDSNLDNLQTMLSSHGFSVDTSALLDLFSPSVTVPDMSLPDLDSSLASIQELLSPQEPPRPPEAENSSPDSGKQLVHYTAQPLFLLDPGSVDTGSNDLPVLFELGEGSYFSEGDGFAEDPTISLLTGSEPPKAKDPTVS
ELF4, sequence (Q99607 whole entry): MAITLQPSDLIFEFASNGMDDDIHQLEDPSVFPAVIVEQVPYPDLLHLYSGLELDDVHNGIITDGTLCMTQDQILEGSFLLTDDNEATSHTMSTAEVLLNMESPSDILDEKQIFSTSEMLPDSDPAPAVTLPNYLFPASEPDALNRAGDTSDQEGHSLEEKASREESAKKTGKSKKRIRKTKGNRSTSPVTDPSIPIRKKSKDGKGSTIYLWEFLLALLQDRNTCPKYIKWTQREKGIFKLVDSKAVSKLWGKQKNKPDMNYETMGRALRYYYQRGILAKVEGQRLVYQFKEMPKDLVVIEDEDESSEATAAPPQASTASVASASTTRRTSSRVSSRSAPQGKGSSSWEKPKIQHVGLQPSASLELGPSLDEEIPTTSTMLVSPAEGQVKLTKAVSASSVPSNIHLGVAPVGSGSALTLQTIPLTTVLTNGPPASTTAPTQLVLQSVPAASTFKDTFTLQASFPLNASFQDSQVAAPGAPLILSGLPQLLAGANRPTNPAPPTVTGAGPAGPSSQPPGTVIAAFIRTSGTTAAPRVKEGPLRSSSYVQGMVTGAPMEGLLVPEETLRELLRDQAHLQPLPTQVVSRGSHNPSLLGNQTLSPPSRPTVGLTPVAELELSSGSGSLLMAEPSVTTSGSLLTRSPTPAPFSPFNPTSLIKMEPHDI
ETV1, sequence (P50549 whole entry): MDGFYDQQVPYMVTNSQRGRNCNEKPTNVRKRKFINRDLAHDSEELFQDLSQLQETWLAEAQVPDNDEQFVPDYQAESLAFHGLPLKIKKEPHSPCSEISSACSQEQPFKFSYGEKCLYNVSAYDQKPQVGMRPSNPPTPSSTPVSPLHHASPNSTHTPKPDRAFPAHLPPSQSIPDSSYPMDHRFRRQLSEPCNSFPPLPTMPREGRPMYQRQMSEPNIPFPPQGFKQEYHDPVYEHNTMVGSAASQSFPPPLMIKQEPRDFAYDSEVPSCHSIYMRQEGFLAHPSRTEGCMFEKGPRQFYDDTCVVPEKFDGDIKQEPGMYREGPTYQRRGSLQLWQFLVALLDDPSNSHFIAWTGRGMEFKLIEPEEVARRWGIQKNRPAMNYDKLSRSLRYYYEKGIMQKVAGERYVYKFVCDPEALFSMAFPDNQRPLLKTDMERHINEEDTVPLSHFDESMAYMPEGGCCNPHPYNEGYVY

As to CTTTGC, the binding signal with FEV was 1.19 fold enrichment (6-mer frequency, TF over GST control); with ETV5 it was 1.32 fold enrichment (6-mer frequency, TF over GST control); with HSF1, 1.25 fold enrichment (6-mer frequency, TF over GST control); with SPIC, 1.45 fold enrichment (6-mer frequency, TF over GST control); with ELF4, 1.36 fold enrichment (6-mer frequency, TF over GST control); with ELK4 it was 1.32 fold enrichment (6-mer frequency, TF over GST control). The binding signal in the assay with ETV2 is 1.4 fold enrichment (6-mer frequency, TF over GST control); with ELF3, 1.46 fold enrichment (6-mer frequency, TF over GST control); in the assay with CRX, 1.33 fold enrichment (6-mer frequency, TF over GST control); with ETV1, 1.35 fold enrichment (6-mer frequency, TF over GST control); in the assay with ERF, 1.32 fold enrichment (6-mer frequency, TF over GST control); with ETV3L it was 1.33 fold enrichment (6-mer frequency, TF over GST control). Moreover, the binding signal with ETS2 was 1.34 fold enrichment (6-mer frequency, TF over GST control); in the assay with SPDEF, 1.24 fold enrichment (6-mer frequency, TF over GST control); with ETV7 it was 1.28 fold enrichment (6-mer frequency, TF over GST control); with ELF5, 1.29 fold enrichment (6-mer frequency, TF over GST control); with ETV3, 1.37 fold enrichment (6-mer frequency, TF over GST control); with ETV6, 1.18 fold enrichment (6-mer frequency, TF over GST control).
